This passage reports growth results from PubChem BioAssay (NCI).

The panel holds about 83,000 compounds, 20% with a hit somewhere; the sample as a whole holds those more often.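 The test compound was applied at a single concentration to cells in 96-well plates for 48 hours, and percent growth was recorded.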 Unmarked numbers belong to inactive results. Active and inactive are the calls of the source.

The test system of the assay is SR leukemia. Put plainly: NCI-60 one-dose screen, 48 h (100 = growth as untreated, 0 = no growth, -100 = all killed). Conditions: 10 µM unless noted. On the procedure: Growth inhibition of the SR human tumor cell line is measured as a screen for anti-cancer activity. Cells are grown in 96 well plates and exposed to the test compound for 48 hours. Compounds are tested at a single concentration, which is 10^-5 M for most compounds. The reported endpoint is percent growth (GI% or GIPRCNT), where numbers from 0 - 100% represent growth inhibition, and numbers from -100% - 0 represent cell death. For example, a value of 40 represents 60% growth inhibition. A value of 0 means no net growth occurred over the course of the experiment. A value of -40 indicates 40% of cells at the beginning of the experiment died by the end of the experiment. A value of -100 means all cells are dead at the end of the experiment.
NCI-60 Human Tumor Cell Lines Screen was performed using the standard one-dose NCI protocol, which is described in more detail at https://dtp.cancer.gov/discovery_development/nci-60/default.htm.
Compounds with GIPRCNT values below 10 were considered active. Activity score was based on GIPRCNT using the following formula: […]
Score is 0 for GIPRCNT values of 100 or above, 50 for GIPRCNT values of 0, and 100 for GIPRCNT values of -100.
As for `O=C(COc1ccc(/C=C2\Oc3ccc4ccccc4c3C2=O)cc1)c1ccc([N+](=O)[O-])cc1`, the growth is 29%.

`CC[N+](CCCCCCCCCC[N+](CC)(c1ccccn1)c1ccccn1)(c1ccccn1)c1ccccn1`: the growth is -19.8% (active).

Take `CCOC(=O)CCC(=O)O[C@H]1[C@H](O[C@@H]2[C@@H](C)[C@H](O[C@H]3C[C@@](C)(OC)[C@@H](O)[C@H](C)O3)[C@@H](C)C(=O)O[C@H](CC)[C@@](C)(O)[C@H](O)[C@@H](C)C(=O)[C@H](C)C[C@@]2(C)O)O[C@H](C)C[C@@H]1N(C)C`: the growth is 92%.

On to `NC(=O)c1cc(Br)cc(Br)c1NS(=O)(=O)c1ccccc1`, for which the growth is 101%.

Consider `Cc1cc(Br)c(C)cc1Br`, for which the growth was 83.7%.

As to `Cn1cnc([N+](=O)[O-])c1Sc1nc(N)nc2nc[nH]c12`, the growth was 10.5%.

Turning to `C[C@H]1c2cccc(O)c2C(O)=C2C(=O)[C@]3(O)C(O)=C(C(N)=O)C(=O)[C@@H](N(C)C)[C@@H]3[C@@H](O)[C@@H]21`, the growth is 30%.

For `CC[C@@H](C)/C=C(C)/C=C/C(O)=C1\C(=O)N[C@@H](Cc2ccc(OC(=O)[C@@](OC)(c3ccccc3)C(F)(F)F)cc2)C1=O`, the growth was 62.6%.

With `CN(C)CCC(=O)Nc1ccc(-n2cc(-c3cccc(NC(=S)Nc4cccc(-c5cn(-c6ccc(NC(=O)CCN(C)C)cc6)nn5)c4)c3)nn2)cc1`, the growth was 25.9%.

Turning to `COc1cc(-c2nnc(-c3nc(-c4cc(OC)c(OC)c(OC)c4)n4ccccc34)o2)ccc1N`, the growth was 69.6%.

As to `OC(c1ccccc1)C(NCc1ccccc1)c1ccccc1` (stereo not given), the growth is 103%.

For the compound `CO[C@H]1/C=C/O[C@@]2(C)Oc3c(C)c(O)c4c(O)c(c(/C=N/N5C(C)CN(Cc6ccc(C#N)cc6)CC5C)c(O)c4c3C2=O)NC(=O)/C(C)=C\C=C\[C@H](C)[C@H](O)[C@@H](C)[C@@H](O)[C@@H](C)[C@H](OC(C)=O)[C@@H]1C` (stereo not given in full), the growth is 19.3%.

Turning to `CCCCN=C(N)c1ccc(OCCSCCOc2ccc(C(N)=NCCCC)cc2)cc1`, the growth was 44.7%.

With `CCOC(=O)Nc1cc(-c2ccc(C)c(NS(C)(=O)=O)c2)nn2c(C)nnc12`, the growth is 24.9%.

Take `CN1CCC[C@@H]1CCO[C@](C)(c1ccccc1)c1ccc(Cl)cc1`: the growth is 59.7%.

Turning to `c1ccc2c(-c3nc4ccccc4[nH]3)cccc2c1`, the growth is 12.5%.

For `CCOC(=O)/C(=C/CC/C(C)=C/CC/C(C)=C/CCc1ccoc1)CC(=O)N1CCCCC1`, the growth was 19.8%.

With `Cc1ccc(NC(=O)c2sc3nc4c(cc3c2N)C(=O)CCC4)cc1`, the growth was 63.1%.

As for `NS(=O)(=O)c1cc(C2(O)NC(=O)c3ccccc32)ccc1Cl` (stereo not given), the growth was 91.9%.

In the case of `CC(C)Sc1nc(Cl)c(C#N)c(-c2ccc(F)cc2)n1`, the growth is -25.2% (active).

With `COc1ccccc1NC(=O)c1sc2nc3c(cc2c1N)C(=O)CCC3`, the growth was 64%.

In the case of `COC(=O)[C@H]1[C@H]2C[C@@H]3c4[nH]c5cc(OC)ccc5c4CCN3C[C@H]2C[C@@H](OC(=O)/C=C/c2cc(OC)c(OC)c(OC)c2)[C@@H]1OC`, the growth was -7.74% (active).

Turning to `Nc1nc(Nc2ccccc2SSc2ccccc2Nc2nc(N)nc(-c3ccc(I)cc3)n2)nc(-c2ccc(I)cc2)n1`, the growth is 13.9%.

For `CC(C)Sc1nc(-c2ccc(Br)cc2)c(C#N)c(N2CCCCC2)n1`, the growth was 106%.

In the case of `C=C1CCC2C(C)(COC(=O)CC)C(OC(=O)CC)CCC2(C)C1C/C=C1/C(=O)OCC1OC(=O)CC` (stereo not given), the growth is -23% (active).

As to `CCOC(CNCc1cc(C)c2[nH]c3ccccc3c2c1C)OCC`, the growth was 77.4%.

In the case of `Cc1cc(C)c(C(=O)c2cccs2)c(C)c1`, the growth is 86.1%.

Consider `Cc1nn2c(/C=C3/C(=O)Nc4cc(Cl)ccc43)c(-c3ccccc3)nc2s1`, for which the growth was 15.1%.

As for `O=C(Nc1ccc(Cl)cc1)Nc1ccccc1CNc1nc(Nc2ccc(OCCN3CCCC3)cc2)ncc1Cl`, the growth was 1.33% (active).

In the case of `COC(=O)C1(NC(=O)CNC(=O)OCc2ccccc2)CCCC1`, the growth is 100%.

Take `Nc1nc2c(c(=O)[nH]1)C1(C(=O)Nc3ccccc31)c1c(nc(N)[nH]c1=O)N2`: the growth is 111%.

With `CC(=O)N1N=C(c2ccc(Nc3nc(NCCO)nc(NCCO)n3)cc2)CC1c1ccc(Cl)cc1` (stereo not given), the growth was 142%.

For `COc1ccc(OC)c2c1CCC1(C2)NC(=O)NC1=O` (stereo not given), the growth is 102%.

As for `Cc1nn(-c2ccccc2)c2nc(N)c(C3=NCCO3)nc12`, the growth is 104%.

As for `CC(C)=CCCC(C)c1ccc(C)c2c1OCN(CC1CCNCC1)C2` (stereo not given), the growth was -8.52% (active).

For the compound `CCCCc1n(Cc2ccc3ccccc3c2)cc[n+]1Cc1ccc2ccccc2c1`, the growth is -44.1% (active).

For the compound `CC(=O)Nc1c(Cl)cc2c(c1Cl)Cc1ccccc1-2`, the growth is 101%.

As for `O=C(COc1cccc(/C=C2\Oc3ccc4ccccc4c3C2=O)c1)c1ccc(Cl)cc1`, the growth is 51.6%.

Turning to `CN1CCN(CCCOc2ccc3ncnc(Nc4ccc(OCc5cccc(F)c5)c(Cl)c4)c3c2)CC1`, the growth was -6.49% (active).

Turning to `CN(C)c1ncnc2c1ncn2C1CCCCO1` (stereo not given), the growth was 87.7%.
